# Measured values from the supplement of paper PMC3334620.
# Over roughly 33,000 sequences, “E-score (-0.5 to 0.5)” has its median near -0.035; the highest 2% begin near 0.34. This is one part of a sample in which the highest values are shown more often than they occur.
# Biological target: T1, Mot3 (UniProt P54785)
# T1 sequence: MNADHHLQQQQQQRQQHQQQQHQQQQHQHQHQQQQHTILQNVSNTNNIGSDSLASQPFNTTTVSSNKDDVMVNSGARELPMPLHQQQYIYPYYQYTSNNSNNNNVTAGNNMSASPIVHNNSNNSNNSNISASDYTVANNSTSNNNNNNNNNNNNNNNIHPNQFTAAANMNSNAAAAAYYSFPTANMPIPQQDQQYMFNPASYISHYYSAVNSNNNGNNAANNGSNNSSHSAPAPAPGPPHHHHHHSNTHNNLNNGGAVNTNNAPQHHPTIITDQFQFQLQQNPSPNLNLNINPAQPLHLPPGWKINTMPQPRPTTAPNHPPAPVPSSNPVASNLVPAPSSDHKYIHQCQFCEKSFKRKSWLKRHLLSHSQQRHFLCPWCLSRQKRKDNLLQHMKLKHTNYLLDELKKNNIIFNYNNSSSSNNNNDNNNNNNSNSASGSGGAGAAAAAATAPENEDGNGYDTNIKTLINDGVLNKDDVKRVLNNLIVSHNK
# Assay: PBM E-score (8-mer binding enrichment) (E-score (-0.5 to 0.5)); higher = stronger / more preferred TF binding
# Settings: protein concentration: 200 nM; construct: GST-full length
# Description: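 Universal 'all 10-mer' protein binding microarrays (Agilent AMADID 015681) probed with GST-tagged S. cerevisiae TFs (full-length or DBD) made by in vitro transcription/translation (PURExpress), about 100-200 nM. Bound TF was detected with fluorescent anti-GST. Each ungapped 8-mer (which stands for itself and its reverse complement) is scored by the PBM enrichment score (E-score), a modified Wilcoxon-Mann-Whitney statistic from -0.5 to +0.5, computed with the Universal PBM Analysis Suite. Scale: above 0.35 generally sequence-specific binding.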
row,Sequence,PBM E-score
1,CTTCCCTA,-0.206
2,AAGCCTCC,-0.243
3,AGGTACAA,0.363
4,TGATCCAA,-0.071
5,GTTCCTTA,0.428
6,CAGGTACC,0.434
7,CTGCAGGA,0.291
8,CCACGGTA,-0.191
9,AGCGTGTC,0.205
10,TACACGAA,0.359
11,AAAAGGTC,-0.161
12,TGAAGCCA,-0.0204
13,AGTGCCAC,-0.35
14,AAAGATGC,0.132
15,AAAGCACC,-0.0982
16,TAGGAACA,0.416
17,AGGTACGG,0.39
18,ACGTTGTG,0.137
19,TAGGTACA,0.36
20,CGTGTGTA,0.349
21,TCAGGAGA,-0.0813
22,GCAGGATA,-0.121
23,CCTTGTAC,0.272
24,AAGCACTG,-0.0039
25,ATTGGAGA,-0.179
26,ATTCCAGC,-0.168

row,Sequence,PBM E-score
1,AATGTTGA,0.162
2,CGTGCCCA,0.355
3,CTTTACAC,0.415
4,GGTTTACA,0.333
5,CAGATACG,-0.243
6,CCTGTGTC,0.194
7,GTCGTGTA,0.376
8,CCGTGTTA,0.376
9,CCTCTTAC,-0.0603
10,CCAGGTAC,0.238
11,GGTGTAAA,0.297
12,GTAAGGAA,0.366
13,ACTGAATC,-0.0804
14,CACGTAAA,0.339
15,ACTTTGCT,-0.0166
16,GACTGATA,-0.216
17,TAGGCATA,0.28
18,GCGCGTAA,0.34
19,AACATGCT,0.308
20,GCTCGGAC,-0.172
21,ATGCCTGG,0.127
22,GTCTATGA,0.0543
23,AAACCGAA,-0.0393
24,CGGGGAAC,-0.0973
25,ACGTGTAG,0.389
26,ATTAAGGC,0.378

row,Sequence,PBM E-score
1,CTAAGGAG,-0.254
2,AAGACAGA,0.149
3,AGTAAACA,0.251
4,GGATGCGA,-0.246
5,GGGTACAA,-0.012
6,CGCTGTTA,-0.0162
7,AGGTTCAT,-0.0206
8,TGGAAAAA,0.0684
9,AAGGGGAA,-0.0624
10,GAAATGTA,0.0874
11,GACACGTA,0.26
12,ACACTGAT,-0.138
13,ATGCCTAG,0.199
14,ACAGGTAC,0.423
15,AGGTTGAT,-0.099
16,ACTACACA,0.331
17,ACACGGGA,0.29
18,TGCAGGCA,0.484
19,CCGAGACG,-0.0781
20,CATTACAA,0.301
21,AGACATGG,0.139
22,GTCGAGCA,-0.114
23,TACACGCA,0.346
24,TATGCGAA,-0.0122
25,CAACAGTC,-0.167
26,GTCCTAAA,0.125

row,Sequence,PBM E-score
1,AGCCAAAT,-0.0958
2,GCCTTGCC,0.416
3,AGCGTAAA,0.12
4,AGGTACAC,0.366
5,CGCCTAAC,0.152
6,CGGGCCAC,-0.257
7,AAGTTTTG,0.167
8,GAGGTAAC,-0.0204
9,CCTTTGAC,0.125
10,CACCAGGA,-0.104
11,CCGTTGTA,0.125
12,ACCGGTTC,-0.148
13,ATATGTGA,0.197
14,ACTCCAGG,0.0384
15,AAAGTAGC,-0.0505
16,CTTCTCAC,-0.125
17,CCCAAGGA,-0.0628
18,GCTGTGAA,0.0424
19,AGAGGCAT,-0.0714
20,GGCAGGTA,0.277
21,CGGTGTCC,-0.376
22,CAGGGACG,0.0493
23,CTGTAATC,0.111
24,ATCGGGGA,0.0758
25,ATTACTCA,0.165
26,CGAATAAC,0.0678

row,Sequence,PBM E-score
1,GTCAGGAA,0.277
2,GGCATGTA,0.376
3,GAGGAAAA,0.0527
4,AAATTACT,0.138
5,CAAGGCAC,0.488
6,TGTTATAA,0.35
7,AAAGATGG,-0.0558
8,AAATACAT,0.344
9,AGGAACAA,0.401
10,AAGCAGTG,0.0592
11,AAGCAAGA,0.0175
12,GGGGTAGA,-0.0141
13,AGTGCGAT,-0.00843
14,GCCAGGAA,0.124
15,AGTGTTAG,0.0278
16,GCCTTTAA,0.322
17,GCATTTGA,0.0576
18,CCTTTCTC,-0.0866
19,CAACACGC,0.322
20,AAACGTGT,0.344
21,ATTACAGC,0.127
22,ATAGCGAT,-0.11
23,GTGGATGA,-0.0229
24,ATGGCCAT,-0.171
25,CGTAGCGA,-0.285
26,ACGCTTCT,-0.0128

row,Sequence,PBM E-score
1,CGTGTAGA,0.414
2,ACAAATCT,0.103
3,ACACGCGG,0.252
4,TCGAGGCA,0.346
5,AAATAGCG,0.11
6,CTCCTTGA,-0.122
7,CCGAAGAC,-0.306
8,ACTTCCTA,-0.09
9,GCTAGGTA,-0.0278
10,CGTAGGAC,-0.166
11,AGGCTCGG,0.146
12,AATCTACA,0.349
13,CGGATCAC,-0.00917
14,ATTTCCTG,0.41
15,GTGGTCTA,-0.279
16,ACACGATA,0.345
17,AGCGTTTC,0.127
18,GGCACCTA,0.357
19,ACTTGATA,0.0522
20,CCTGCATA,0.126
21,TAACGCAA,0.2
22,AGTGCCAG,-0.0756
23,CGGCCGGA,-0.264
24,ACAAGGAA,0.263
25,AAACGCAC,0.0986
26,GTTACGTA,0.177

row,Sequence,PBM E-score
1,TATGTAAA,0.434
2,CGGCAATC,-0.109
3,CTCTACAC,0.223
4,CGTGTAGC,0.228
5,ATGACACA,0.313
6,GTAAGGCA,0.464
7,AGCTCAGC,-0.206
8,TACACGGA,0.357
9,ATTACGTA,0.354
10,AATGTGTA,0.289
11,ACACACGC,0.174
12,GAACTCGC,-0.0603
13,ATGTAAGG,0.298
14,CAGTGTAG,0.154
15,CTACTCGA,0.0146
16,GTCGTGCA,0.0491
17,GCATCGCA,-0.36
18,CACAGGTA,0.352
19,CCAGGCAG,-0.119
20,ACCAGTAG,-0.0459
